For part of these data: Potency and affinity values are given separately. A structure can be active in one record and inactive in another. Active and inactive are the calls of the source.
Tests used:
[1] = Ebola virus entry assay, green fluorescence channel
[2] = Ebola virus entry assay, blue channel fluorescence
[3] = Ebola virus entry assay, green fluorescence channel; remark: listed apart in the source
[4] = Ebola virus entry assay, ratio channel readout
[5] = Ebola virus entry assay, blue channel fluorescence; remark: listed apart in the source
[6] = Ebola virus entry assay, ratio channel
[7] = Ebola virus entry assay, reporter ratio channel
[8] = Ebola virus entry assay, blue channel (ratio component)
[9] = Ebola virus entry reporter assay, green channel fluorescence
[10] = Ebola virus entry cell assay, ratio channel
[11] = Ebola virus entry assay, blue channel fluorescence; remark: listed apart in the source
[12] = Immunotoxin (HA22) sensitization/mitigation study. Vehicle arm (PBS) (AID 1159510); conditions: cancer cells viability with PBS vehicle (HA22 study); series mostly up to 46.1 µM; also: potency is read from the fitted curve at half-maximal effect
[13] = Immunotoxin (SS1P) sensitization/mitigation study. Vehicle arm (DMEM) (AID 1159513); conditions: cell viability with vehicle (DMEM); series mostly up to 46.1 µM; also: potency is read from the fitted curve at half-maximal effect
[14] = High-throughput drug toxicity screening in the BPDCN cell line Gen2.2 (AID 1224824); conditions: Gen2.2 BPDCN cells; at 45.8 µM (top of the series);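 also: cells exposed to compounds for 48 h before reading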
How it was run: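 Gen2.2 cells (500/well) in phenol red-free RPMI with 10% FBS were exposed to compounds for 48 h at 37 °C, 5% CO2. Viability was read by CellTiter-Glo luminescence and normalized to DMSO (100%) and 9.2 uM bortezomib (0%).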

[15] = High-throughput drug toxicity screening in the BPDCN cell line Cal-1 (AID 1224825); conditions: Cal-1 BPDCN cell viability, qHTS; at 45.8 µM (top of the series)
How it was run: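 500 Cal-1 cells/well, RPMI + glutamine + 10% FBS (phenol red-free); cpd added by pin tool; 48 h, 37C, 5% CO2; CTG 15 min RT, lumi read. Normalised: DMSO 100%, bortezomib 9.2 uM 0%.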

[16] = qHTS assay for measurement of the activity of small molecule inhibitors on Zika virus induced Caspase-3 activity in human astrocytoma cells (AID 1224859; active = well fitted inhibition curve with a large enough effect;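 also: plate controls were ZIKV-infected untreated cells for no effect and uninfected cells for full effect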); conditions: SNB-19 ZIKV-induced caspase-3/7, luminescence, 6 h; series mostly up to 45.7 µM
How it was run: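 A cell-based luminescent caspase-3/7 assay used SNB-19 cells infected with ZIKV (2 FFU/cell) for 6 h following 1 h compound pretreatment.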

[17] = AC50: Channel type: primary unless noted, outcome: Channel type: primary unless noted
For efficacy in this document: 0% is about no effect.

COCCCOc1cc(C[C@@H](C[C@H](N)[C@@H](O)C[C@H](C(=O)NCC(C)(C)C(N)=O)C(C)C)C(C)C)ccc1OC
inactive: efficacy [1] 31.8% | outcome [2] | outcome [3] | outcome [4] | outcome [5] | outcome [6] | outcome [7, 17] | outcome [8] | outcome [9] | outcome [10]

C[C@H]1c2cccc(O)c2C(O)=C2C(=O)[C@]3(O)C(O)=C(C(N)=O)C(=O)[C@@H](N(C)C)[C@@H]3[C@@H](O)[C@@H]21
inactive: efficacy [1] 76.6% | outcome [2] | outcome [3] | outcome [4] | outcome [11] | outcome [10]
active: AC50 [5] 25.1 µM | AC50 [6] 20 µM | AC50 [7, 17] 20 µM

CC(C)C[C@H](NC(=O)[C@H](Cc1ccccc1)NC(=O)c1cnccn1)B(O)O
inactive: efficacy [1] -28.6% | outcome [2] | outcome [3] | outcome [4] | outcome [11] | outcome [9] | outcome [10]
active: AC50 [5] 0.0794 µM | AC50 [6] 1.26 µM | AC50 [7, 17] 1.26 µM | Potency [12] 0.0037 µM | Potency [13] 0.0148 µM

CC/C(=C(\c1ccccc1)c1ccc(OCCN(C)C)cc1)c1ccccc1
inactive: efficacy [1] -205% | outcome [3] | outcome [7, 17] inactive [Channel type: confirmation]
active: AC50 [2] 1.12 µM | AC50 [4] 1.26 µM | AC50 [5] 1.41 µM | AC50 [6] 1.12 µM | AC50 [7, 17] 1.12 µM | AC50 [10] 1.26 µM

CCOC(=O)Nc1ccc2c(c1)N(C(=O)CCN1CCOCC1)c1ccccc1S2
inactive: efficacy [1] 62.7% | outcome [2] | outcome [3] | outcome [4] | outcome [5] | outcome [6] | outcome [11] | outcome [8] | outcome [10]
active: AC50 [7, 17] 39.8 µM

CN(C)CCOC(c1ccc(Cl)cc1)c1ccccn1 (configuration not stated)
active: AC50 [5] 22.4 µM | AC50 [7, 17] 39.8 µM
inactive: efficacy [1] 34.3% | outcome [2] | outcome [3] | outcome [4] | outcome [6] | outcome [11] | outcome [9] | outcome [10]

CO[C@H]1C=CO[C@@]2(C)Oc3c(C)c(O)c4c(O)c(c(/C=N/N5CCN(C)CC5)c(O)c4c3C2=O)NC(=O)/C(C)=C\C=C[C@H](C)[C@H](O)[C@@H](C)[C@@H](O)[C@@H](C)[C@H](OC(C)=O)[C@@H]1C
inactive: efficacy [1] 60.3% | outcome [2] | outcome [3] | outcome [4] | outcome [5] | outcome [6] | outcome [11] | outcome [7, 17] | outcome [8] | outcome [9] | outcome [10]

COC1=CC(=O)C[C@@H](C)[C@]12Oc1c(Cl)c(OC)cc(OC)c1C2=O
inactive: efficacy [1] 30% | outcome [2] | outcome [3] | outcome [4] | outcome [5] | outcome [6] | outcome [11] | outcome ([7]; Channel type: confirmation) | outcome ([7]; Channel type: primary) | outcome [9] | outcome [10]

Cc1cc2c(s1)Nc1ccccc1N=C2N1CCN(C)CC1
active: AC50 [7, 17] 39.8 µM
inactive: efficacy [1] 36% | outcome [2] | outcome [3] | outcome [4] | outcome [5] | outcome [6] | outcome [11] | outcome [8] | outcome [10]

NC[C@H](O)c1ccc(O)c(O)c1
inactive: efficacy [1] 112% | outcome [2] | outcome [3] | outcome [4] | outcome [11] | outcome [10]
active: AC50 [5] 12.6 µM | AC50 [6] 7.94 µM | AC50 [7, 17] 7.94 µM

CC(C)(C)NC(=O)[C@H]1CC[C@H]2[C@@H]3CC[C@H]4NC(=O)C=C[C@]4(C)[C@H]3CC[C@]12C
inactive: efficacy [1] 71.8% | outcome [2] | outcome [3] | outcome [4] | outcome [5] | outcome [6] | outcome [11] | outcome [7, 17] | outcome [8] | outcome [10]

CC#C[C@]1(O)CC[C@H]2[C@@H]3CCC4=CC(=O)CCC4=C3[C@@H](c3ccc(N(C)C)cc3)C[C@@]21C
inactive: efficacy [1] 23.8% | outcome [2] | outcome [3] | outcome [4] | outcome [5] | outcome [6] | outcome [11] | outcome [7, 17] | outcome [10]

COc1ccc(C(CN(C)C)C2(O)CCCCC2)cc1 (configuration not stated)
active: AC50 [5] 35.5 µM | AC50 [7, 17] 39.8 µM
107%: viability (% of control) [15]
171%: cell viability, % of control (lower = more cytotoxic) [14]
inactive: efficacy [1] 55.6% | outcome [2] | outcome [3] | outcome [4] | outcome [6] | outcome [11] | outcome [9] | outcome [10] | outcome [16]

COC(=O)Nc1nc2ccc(C(=O)c3ccccc3)cc2[nH]1
active: AC50 [2] 5.62 µM | AC50 [5] 1.41 µM | AC50 [6] 1.26 µM | AC50 [7, 17] 1.26 µM | AC50 [10] 5.62 µM
inactive: efficacy [1] 81.3% | outcome [3] | outcome [4] | outcome [8]

COc1cc2nc(N(C)CCCNC(=O)C3CCCO3)nc(N)c2cc1OC (configuration not stated)
inactive: efficacy [1] 46.7% | outcome [2] | outcome [3] | outcome [4] | outcome [6] | outcome [11] | outcome [9] | outcome [10]
active: AC50 [5] 39.8 µM | AC50 [7, 17] 35.5 µM

Cc1nc2n(c(=O)c1CCN1CCC(c3noc4cc(F)ccc34)CC1)CCCC2
inactive: efficacy [1] 54.5% | outcome [2] | outcome [3] | outcome [4] | outcome [5] | outcome [6] | outcome [11] | outcome [7, 17] | outcome [8] | outcome [10]
